Data published in PubChem BioAssay (NCATS).
Inconclusive results are not listed. Entries that show only a call come without a potency. Calls of active or inactive are those of the source. Calls follow the shape of the dose curve; as a rule, active = well fitted inhibition curve with a large enough effect; inconclusive = small, poorly fitted or top-dose-only effect; inactive = no such curve, though single readings can be large or run the other way.

These molecules were tested against Retinaldehyde dehydrogenase 3 (Homo sapiens) (UniProt P47895) (assay: qHTS for Inhibitors of the Aldehyde Dehydrogenase Family (ALDH1A3) Primary screen (AID 2061315)). Settings: ALDH inhibition qHTS; series mostly up to 56 µM.

SMILES	Potency
O=C(CN(Cc1cccc2ccccc12)C1CC1)Nc1ccc(N2CCOCC2)cc1	inactive
Nc1c(-c2ccncc2)cc[nH]c1=O	inactive
Cc1noc(Nc2sc3c(c2-c2nc4ccccc4s2)CCNC3)n1	inactive
